The source made the active and inactive calls. Calls follow the shape of the dose curve; as a rule, active = well fitted activation curve with a large enough effect; inconclusive = small, poorly fitted or top-dose-only effect; inactive = no such curve, though single readings can be large or run the other way.
The molecules below were run against Cytochrome P450 3A4 (Homo sapiens) (UniProt P08684) (assay: qHTS Assay for Activators of Cytochrome P450 3A4 (AID 885; also: nearly all actives have a fitted effect of over 65% in size)). Conditions: recombinant CYP3A4, Luciferin-PPXE luminescence, 60 min; series mostly up to 57.1 µM; activity change, positive = activation: at the top concentration.
In short: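 Steps: enzyme/substrate mix dispensed; compound added, 10 min RT; NADPH regeneration solution added, 60 min RT; luciferin detection buffer stops reaction; 20 min later luminescence measured.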

Chain of Cytochrome P450 3A4 (Homo sapiens) (P08684 whole entry, looked up): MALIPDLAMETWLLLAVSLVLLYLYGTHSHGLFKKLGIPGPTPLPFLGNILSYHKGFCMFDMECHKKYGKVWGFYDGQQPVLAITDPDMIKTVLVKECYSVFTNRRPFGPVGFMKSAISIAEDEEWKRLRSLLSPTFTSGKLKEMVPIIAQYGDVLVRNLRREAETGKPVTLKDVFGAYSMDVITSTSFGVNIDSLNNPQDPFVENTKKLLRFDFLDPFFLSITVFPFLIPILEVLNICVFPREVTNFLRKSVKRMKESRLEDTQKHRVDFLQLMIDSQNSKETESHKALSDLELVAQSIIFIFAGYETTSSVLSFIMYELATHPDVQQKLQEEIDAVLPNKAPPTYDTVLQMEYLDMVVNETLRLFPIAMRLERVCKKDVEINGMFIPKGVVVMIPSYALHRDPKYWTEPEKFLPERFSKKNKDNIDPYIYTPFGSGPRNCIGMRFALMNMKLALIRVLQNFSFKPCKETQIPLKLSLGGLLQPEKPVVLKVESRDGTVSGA

Activity change, positive = activation, inactive:
CN1C[C@@H]2C(c3ccccc3)C3(c4ccc(C#N)cc4)CC2(C3)[C@H]1c1ccccc1 (stereo partly drawn) -56.9%
COC(=O)C/C=C\[C@@H](C)[C@@H](/C=N\O[C@@H](C)CN1CCCc2nc(C)c(C)cc21)OC -59.1% [at 11.4 µM]
COC(=O)c1ccc(CN2[C@@H]3C[C@@H](O)CC[C@@H]3C[C@H]2C(=O)OC)cc1 -59.2%
CCC1=C2CC[C@H]3C(=O)NC(=O)[C@H]3[C@H]2[C@@]2(C)C(=O)N(CC3CC3)C(=O)N2C1=O -36.8%
CO[C@@H]1/C=C\CC(=O)N[C@@H](C)C(=O)OC[C@@H](OC)[C@H](C)CCCC(=O)OC[C@H]1C -57.1% [at 11.4 µM]
COc1ccc(COC(=O)N/N=C2/C[C@@H](O)[C@@H](O)[C@@H]3[C@@H]4C(=O)N([C@@H](C)c5ccccc5)C(=O)[C@H]4CC[C@H]23)cc1 -54.4% [at 11.4 µM]
CN1C[C@@H]2C(c3ccccc3)C3(c4ccccc4)CC2(C3)[C@H]1c1ccccc1 (stereo partly drawn) -59.9%
FC(F)(F)c1ccc(CN2C[C@@H]3C(c4ccc(C(F)(F)F)cc4)C4(c5ccccc5)CC3(C4)[C@H]2c2ccccc2)cc1 (stereo partly drawn) -40.3%
COC(=O)c1cccc(C23CC4(C2)[C@H](CN(C)[C@@H]4c2ccccc2)C3c2ccc(Cl)nc2)c1 (stereo partly drawn) -51.4%
O=C1[C@H]2O[C@@H]2[C@@H](O)[C@H]2[C@H]1CCn1c(=O)n(Cc3cc4c(cc3Cl)OCO4)c(=O)n12 -36.7% [at 11.4 µM]
CC(=O)OC[C@@H]1O[C@@H](O/N=C2/C[C@@H](O)[C@@H](O)[C@@H]3[C@@H]4C(=O)N(Cc5ccc6c(c5)OCO6)C(=O)[C@H]4CC[C@@H]23)[C@H](OC(C)=O)[C@H](OC(C)=O)[C@@H]1OC(C)=O -36.6% [at 11.4 µM]
CCCC[C@@H]1CN2[C@H](c3ccc(Br)cc3)[C@@H](C)CC[C@H]2C(=O)O1 -59.6% [at 11.4 µM]
O=C1[C@H]2[C@H]3[C@H](O)[C@H](O)C/C(=N/OCc4ccccc4)[C@H]3CC[C@@H]2C(=O)N1Cc1ccc2c(c1)OCO2 -96.1% [at 11.4 µM]

From PubChem BioAssay (NCATS)
